According to PubChem BioAssay:
Activity calls are given as the source filed them. The rule behind the calls is not given here.

biological target: Pantothenate synthetase (Mycobacterium tuberculosis (strain ATCC 25618 / H37Rv)) (UniProt P9WIL5); test: Coupled enzyme confirmation of inhibitors against recombinant Mtb PanC (AID 375); conditions: coupled enzyme assay; at 10 µM, stronger effect = higher value;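 note: 0% = full reaction with vehicle and 100% = no enzyme background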
Sequence (P9WIL5 whole entry, looked up): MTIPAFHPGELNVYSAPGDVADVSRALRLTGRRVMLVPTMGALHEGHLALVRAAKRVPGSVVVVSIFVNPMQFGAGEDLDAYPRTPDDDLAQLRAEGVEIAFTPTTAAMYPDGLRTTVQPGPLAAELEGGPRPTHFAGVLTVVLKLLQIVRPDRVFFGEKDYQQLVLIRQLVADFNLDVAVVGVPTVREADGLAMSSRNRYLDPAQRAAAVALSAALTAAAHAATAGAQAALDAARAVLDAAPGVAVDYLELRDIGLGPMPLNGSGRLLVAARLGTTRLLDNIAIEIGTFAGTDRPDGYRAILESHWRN

Structure (SMILES) | inhibition
Cc1nc2c(-c3ccccc3)c(C)nn2c(C)c1CCC(=O)NCc1ccco1 | 2% (inactive)
O=C(C1CCC1)N1CCc2cc(S(=O)(=O)Nc3ccc4c(c3)OCO4)ccc21 | 16% (inactive)
Cc1c(C(=O)NCCC2=CCCCC2)oc2ccc(S(=O)(=O)N3CCC4(CC3)OCCO4)cc12 | 0% (inactive)
COC(=O)c1oc2ccc(Br)cc2c1NC(C)=O | 0% (inactive)
CCOC(=O)C(C)(C)Sc1nc2c(cnn2-c2ccc(C)cc2)c(=O)[nH]1 | 0% (inactive)
C/C(=C\C(=O)c1ccc(F)cc1)Nc1ccc(N2CCOCC2)cc1 | 0% (inactive)
CCOc1ccc2nc(SCC(=O)N3CCCCCC3)c(C#N)cc2c1 | 0% (inactive)
CC(=O)NC(Cc1cc(C)ccc1C)C(=O)N1CCN(C(=O)Nc2ccc(C(C)=O)cc2)CC1 (stereo not given) | 0% (inactive)
CN(C)c1nc(N)nc(CSc2nnnn2-c2cccc3ccccc23)n1 | 0% (inactive)
Cc1ccccc1-c1nc(CN2CCC(C(=O)NC3CCN(Cc4ccccc4)CC3)CC2)c(C)o1 | 0% (inactive)
O=[n+]1c2c(n([O-])c3c1CCCC3)CCCC2 | 0% (inactive)
CC1CN(c2c3c(nc4ncnn24)CCCC3)CC(C)O1 (stereo not given) | 2% (inactive)
Cc1ccc2c(c1)c1c(n2CC(O)Cn2c(C)nc3ccccc32)/C(=N\O)CCC1 (stereo not given) | 5% (inactive)
C=CCn1c(COc2cccc(C)c2)nnc1SCC(=O)NC(=O)NCc1ccco1 | 0% (inactive)
Cc1ccc(S(=O)(=O)NC(C(=O)OCC(=O)NC2CCS(=O)(=O)C2)C(C)C)cc1 (stereo not given) | 0% (inactive)
